For test [1], the target named is Cytochrome P450 3A4 (Homo sapiens) (UniProt P08684). Put plainly: qHTS Assay for Inhibitors and Substrates of Cytochrome P450 3A4 (AID 884). Also: nearly all actives have a fitted effect of over 50% in size. Also: potency is read from the fitted curve at half-maximal effect. As to activity change, negative = inhibition: % is scaled to controls: 0 for no effect and ±100 for the full control effect. In a few lines: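 Luminescent readout of luciferin produced by CYP3A4 (20 nM) dealkylation of Luciferin-PPXE, 25 uM (its KM). NADPH-driven reaction ran 60 min at RT after 10 min compound preincubation; data scaled to 57 uM ketoconazole as 100% inhibition.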

Test [2] in a line: Confirmation and Secondary Assay for Modulators of Hemoglobin Beta Chain Splicing at IVS2 654 locus (AID 910).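 Also: HeLa cells stably carrying EGFP split by mutant beta-globin IVS2-654 intron; % of control where 0% means no effect.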 In short, it runs like this: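 HeLa cells stably expressing EGFP interrupted by β-globin IVS2-654 intron, seeded overnight in Opti-MEM/2% FCS, then treated 2 days at 37 °C. Restored splicing read as total peak GFP intensity per well by laser scanning cytometry (488 nm excitation, 500–520 nm emission); 500 nM antisense PNA as control.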

A short description of test [3]: qHTS Assay for Lipid Storage Modulators (AID 1519; calls by dose curve; as to activity change, negative = inhibition: % is scaled to controls: 0 for no effect and ±100 for the full control effect). Particulars: Drosophila S3 cells, BODIPY lipid droplet/cell ratio, laser cytometry, cells loaded with oleic acid; for activity change, negative = inhibition: at 57.5 µM (top of the series). In short, it runs like this: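 Cells seeded at 5,000 per well were treated with compounds over a concentration series and loaded with oleic acid (400 uM, as added). Lipid droplet fluorescence (488 nm excitation, 500-530 nm channel) was read by laser-scanning cytometry and normalized to 20 uM Triacsin C.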

For test [4], the target named is Ubiquitin carboxyl-terminal hydrolase 1 (Homo sapiens) (UniProt O94782). Put plainly: Inhibitors of USP1/UAF1: Pilot qHTS (AID 504865).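 Also: rhodamine fluorescence freed from ubiquitin-rhodamine substrate followed over time; top concentration of the series differs between compounds; % is scaled to controls: 0 for no effect and ±100 for the full control effect; nearly all actives have a fitted effect of over 35% in size.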 In short, it runs like this: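 In 50mM HEPES pH 7.8 containing 0.5mM EDTA, 1mM TCEP, 0.1 mg/ml BSA and 0.01% Tween-20, 1nM USP1/UAF1 is exposed to compound for 15 min, then Ub-Rho (150nM final) is added and fluorescence is read over time.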

The target of test [5] is Rap guanine nucleotide exchange factor 3 (Homo sapiens) (UniProt O95398). Put plainly: Confirmatory qHTS for antagonist of cAMP-regulated guanine nucleotide exchange factor 3 (EPAC1) (AID 1645880). Also: nearly all actives have a fitted effect of over 55% in size. Also: potency is read from the fitted curve at half-maximal effect. In short, it runs like this:
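Released BODIPY-GDP fluoresces less than Rap1-bound BODIPY-GDP; the signal is followed at 480/540 nm at 5-min intervals over 30 min, after 5 min at room temperature. Reactions contain 100 nM EPAC1, 250 nM RAP1B-BODIPY-GDP and 50 uM GDP; results are normalized to ATA and DMSO.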

Test [6] has the same target. Briefly: Confirmatory qHTS for agonist of cAMP-regulated guanine nucleotide exchange factor 3 (EPAC1) (AID 1645881).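 Also: EPAC1 catalysed release of BODIPY-GDP from Rap1B seen as fluorescence loss; 100% = effect of cAMP agonist control; nearly all actives have a fitted effect of over 75% in size.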
Test [7] addresses Rap guanine nucleotide exchange factor 4 (Homo sapiens) (UniProt Q8WZA2). Put plainly: Confirmatory qHTS for agonist of cAMP-regulated guanine nucleotide exchange factor 4 (EPAC2) (AID 1645884). Also: % is scaled to controls: 0 for no effect and ±100 for the full control effect; nearly all actives have a fitted effect of over 65% in size.
Test [8] shares this target. Put plainly: Confirmatory qHTS for antagonist of cAMP-regulated guanine nucleotide exchange factor 4 (EPAC2) (AID 1645885). Also: % is scaled to controls: 0 for no effect and ±100 for the full control effect; nearly all actives have a fitted effect of over 25% in size.
The target of test [9] is Cytochrome P450 3A4 (Homo sapiens) (UniProt P08684). Briefly: qHTS Assay for Activators of Cytochrome P450 3A4 (AID 885). Also: nearly all actives have a fitted effect of over 65% in size. In short, it runs like this:
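Human CYP3A4 dealkylates Luciferin-PPXE to luciferin, which luciferase detection converts to light. Substrate was at its KM (25uM), buffer 200mM KPO4, reaction 60 min at RT.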

Test [10] has as its target Rap guanine nucleotide exchange factor 3 (Homo sapiens) (UniProt O95398). Put plainly: Counterscreen qHTS for antagonist of cAMP-regulated guanine nucleotide exchange factor 3 (EPAC1) (AID 1645888). Also: % of control where 0% means no effect. In short, it runs like this: (§1)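 Rap1B–BODIPY-GDP (250 nM) with 50 uM GDP; compounds pin-transferred to 9.74 nM–152 uM final (activator) or from 7.32 nM upwards (inhibitor). Fluorescence Ex/Em 480/540 nm read at 5 and 30 min, then after adding cAMP or buffer, at room temperature.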

For test [11] the target is unchanged. Put plainly: Counterscreen qHTS for agonist of cAMP-regulated guanine nucleotide exchange factor 3 (EPAC1) (AID 1645889). Also: % of control where 0% means no effect; nearly all actives have a fitted effect of over 40% in size. In a few lines: as §1
The nature of test [12]: Confirmation and Secondary Assay for Modulators of Hemoglobin Beta Chain Splicing at IVS2 705 locus (AID 930).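 Also: HeLa cells stably expressing the EGFP-705 splicing reporter; GFP fluorescence per well restored by corrected splicing of the IVS2-705 intron in EGFP; % of control where 0% means no effect.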 In a few lines:
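First, HeLa EGFP-705 cells are seeded at 500/well in Optimem with 2% FCS and left overnight. Next, compound or DMSO is added for 2 days. Finally wells are laser-scanned and total peak GFP intensity scored.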

For test [13], the target named is DNA dC->dU-editing enzyme APOBEC-3G (Homo sapiens) (UniProt Q9HC16). Briefly: qHTS for inhibitors of Vif-A3G interactions: Validation (AID 588379). Also: 0% is about no effect. In short, it runs like this:
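Yellow fluorescence (Ex 488, Em 500-530) of Vif-coexpressing HeLa A3G-eYFP cells, scanned by Acumen cytometer, reports blocked A3G degradation. Cells plated at 700/well overnight at 37 deg C before compound addition, then a further overnight compound incubation at 37 deg C.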

Where [14] appears, read: measured here: cell count channel max response.
Where [15] appears, read: measured here: lipid channel max response.

Inconclusive results are not listed. Active and inactive are the calls of the source. Unless noted, calls follow the shape of the dose curve; as a rule, active = well fitted curve in the direction sought with a large enough effect; inconclusive = small, poorly fitted or top-dose-only effect, or another doubt; inactive = no such curve, though single readings can be large; an effect the other way counts as inactive or inconclusive.

Chain of Rap guanine nucleotide exchange factor 4 (Homo sapiens) (Q8WZA2 whole entry, looked up): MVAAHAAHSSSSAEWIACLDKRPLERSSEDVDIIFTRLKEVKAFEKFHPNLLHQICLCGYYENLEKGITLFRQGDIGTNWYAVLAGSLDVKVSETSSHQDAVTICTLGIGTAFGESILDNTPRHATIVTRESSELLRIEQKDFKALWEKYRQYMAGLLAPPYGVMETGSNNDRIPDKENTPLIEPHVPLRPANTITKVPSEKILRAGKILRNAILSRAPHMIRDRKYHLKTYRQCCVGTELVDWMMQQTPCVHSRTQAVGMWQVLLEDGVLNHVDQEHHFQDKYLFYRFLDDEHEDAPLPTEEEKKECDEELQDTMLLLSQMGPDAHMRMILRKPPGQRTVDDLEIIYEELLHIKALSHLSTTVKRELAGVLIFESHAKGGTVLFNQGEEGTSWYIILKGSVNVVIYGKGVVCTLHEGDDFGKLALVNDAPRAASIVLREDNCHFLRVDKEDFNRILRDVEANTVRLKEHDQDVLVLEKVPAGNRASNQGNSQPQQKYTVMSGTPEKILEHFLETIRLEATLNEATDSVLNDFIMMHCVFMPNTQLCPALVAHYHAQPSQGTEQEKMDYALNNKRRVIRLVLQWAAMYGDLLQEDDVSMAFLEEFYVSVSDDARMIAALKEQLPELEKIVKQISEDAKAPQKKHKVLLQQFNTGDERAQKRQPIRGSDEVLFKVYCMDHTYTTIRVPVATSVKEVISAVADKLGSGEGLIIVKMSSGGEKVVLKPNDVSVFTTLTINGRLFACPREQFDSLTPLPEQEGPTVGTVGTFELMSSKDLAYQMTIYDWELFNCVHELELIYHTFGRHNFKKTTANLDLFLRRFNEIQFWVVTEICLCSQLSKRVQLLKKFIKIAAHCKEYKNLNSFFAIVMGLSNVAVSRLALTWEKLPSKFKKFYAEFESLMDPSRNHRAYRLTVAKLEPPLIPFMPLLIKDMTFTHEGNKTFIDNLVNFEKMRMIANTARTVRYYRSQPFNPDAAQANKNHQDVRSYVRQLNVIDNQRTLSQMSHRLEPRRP
Chain of Rap guanine nucleotide exchange factor 3 (Homo sapiens) (O95398 whole entry, looked up): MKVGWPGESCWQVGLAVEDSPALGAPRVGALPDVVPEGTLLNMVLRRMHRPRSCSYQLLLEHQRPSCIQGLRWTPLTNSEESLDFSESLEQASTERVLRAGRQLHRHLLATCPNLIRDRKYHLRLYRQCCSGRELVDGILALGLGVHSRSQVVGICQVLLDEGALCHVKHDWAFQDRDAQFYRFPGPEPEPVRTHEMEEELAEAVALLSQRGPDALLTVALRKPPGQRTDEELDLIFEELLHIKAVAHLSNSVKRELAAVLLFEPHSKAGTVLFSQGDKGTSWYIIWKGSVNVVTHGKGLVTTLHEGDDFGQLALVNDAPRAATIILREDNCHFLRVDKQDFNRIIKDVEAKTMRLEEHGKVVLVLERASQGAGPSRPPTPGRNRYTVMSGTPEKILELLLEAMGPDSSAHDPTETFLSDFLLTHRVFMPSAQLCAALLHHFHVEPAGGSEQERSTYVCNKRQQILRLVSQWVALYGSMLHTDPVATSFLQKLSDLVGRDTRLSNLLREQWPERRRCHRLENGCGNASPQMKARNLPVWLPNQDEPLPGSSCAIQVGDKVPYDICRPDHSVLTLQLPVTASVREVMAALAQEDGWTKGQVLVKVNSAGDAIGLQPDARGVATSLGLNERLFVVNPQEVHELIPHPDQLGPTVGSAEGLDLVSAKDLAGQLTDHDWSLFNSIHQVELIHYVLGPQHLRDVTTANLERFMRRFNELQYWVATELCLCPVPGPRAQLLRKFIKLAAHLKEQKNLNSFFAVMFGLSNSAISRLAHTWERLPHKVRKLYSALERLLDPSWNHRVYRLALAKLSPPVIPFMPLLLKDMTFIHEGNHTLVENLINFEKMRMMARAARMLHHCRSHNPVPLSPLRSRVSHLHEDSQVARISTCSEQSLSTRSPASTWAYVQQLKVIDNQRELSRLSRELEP
Chain of Ubiquitin carboxyl-terminal hydrolase 1 (Homo sapiens) (O94782 whole entry, looked up): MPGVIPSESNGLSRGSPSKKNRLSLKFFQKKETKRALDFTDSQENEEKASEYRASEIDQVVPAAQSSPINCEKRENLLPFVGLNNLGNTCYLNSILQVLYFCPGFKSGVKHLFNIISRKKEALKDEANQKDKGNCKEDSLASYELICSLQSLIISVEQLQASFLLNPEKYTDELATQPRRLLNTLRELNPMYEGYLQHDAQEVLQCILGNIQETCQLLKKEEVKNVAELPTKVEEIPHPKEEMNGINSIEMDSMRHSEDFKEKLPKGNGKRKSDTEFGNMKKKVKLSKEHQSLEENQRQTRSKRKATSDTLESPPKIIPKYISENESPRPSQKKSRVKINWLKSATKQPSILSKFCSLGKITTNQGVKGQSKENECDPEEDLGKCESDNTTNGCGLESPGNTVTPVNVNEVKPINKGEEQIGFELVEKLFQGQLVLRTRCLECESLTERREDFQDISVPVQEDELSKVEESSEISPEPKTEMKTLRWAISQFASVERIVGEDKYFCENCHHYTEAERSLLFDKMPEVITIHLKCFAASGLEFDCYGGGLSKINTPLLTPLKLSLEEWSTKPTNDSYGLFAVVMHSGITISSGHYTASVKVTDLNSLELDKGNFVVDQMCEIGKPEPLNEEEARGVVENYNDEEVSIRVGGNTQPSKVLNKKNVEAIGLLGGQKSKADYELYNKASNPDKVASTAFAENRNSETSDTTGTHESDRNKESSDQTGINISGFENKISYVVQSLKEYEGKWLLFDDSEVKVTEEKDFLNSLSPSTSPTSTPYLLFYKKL
Chain of Cytochrome P450 3A4 (Homo sapiens) (P08684 whole entry, looked up): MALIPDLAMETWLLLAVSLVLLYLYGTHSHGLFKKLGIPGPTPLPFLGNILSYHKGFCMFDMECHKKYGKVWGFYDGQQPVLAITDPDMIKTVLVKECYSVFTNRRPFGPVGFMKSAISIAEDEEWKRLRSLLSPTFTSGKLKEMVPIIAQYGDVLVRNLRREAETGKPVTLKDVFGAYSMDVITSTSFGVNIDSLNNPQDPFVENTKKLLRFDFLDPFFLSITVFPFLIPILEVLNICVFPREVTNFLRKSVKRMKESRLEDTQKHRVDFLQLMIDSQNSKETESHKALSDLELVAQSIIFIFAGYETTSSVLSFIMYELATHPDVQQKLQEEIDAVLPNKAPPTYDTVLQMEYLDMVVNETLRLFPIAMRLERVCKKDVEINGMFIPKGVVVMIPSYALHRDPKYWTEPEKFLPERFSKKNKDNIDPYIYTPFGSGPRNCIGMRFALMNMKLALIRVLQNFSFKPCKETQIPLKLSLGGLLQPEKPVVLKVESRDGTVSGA
Chain of DNA dC->dU-editing enzyme APOBEC-3G (Homo sapiens) (Q9HC16 whole entry, looked up): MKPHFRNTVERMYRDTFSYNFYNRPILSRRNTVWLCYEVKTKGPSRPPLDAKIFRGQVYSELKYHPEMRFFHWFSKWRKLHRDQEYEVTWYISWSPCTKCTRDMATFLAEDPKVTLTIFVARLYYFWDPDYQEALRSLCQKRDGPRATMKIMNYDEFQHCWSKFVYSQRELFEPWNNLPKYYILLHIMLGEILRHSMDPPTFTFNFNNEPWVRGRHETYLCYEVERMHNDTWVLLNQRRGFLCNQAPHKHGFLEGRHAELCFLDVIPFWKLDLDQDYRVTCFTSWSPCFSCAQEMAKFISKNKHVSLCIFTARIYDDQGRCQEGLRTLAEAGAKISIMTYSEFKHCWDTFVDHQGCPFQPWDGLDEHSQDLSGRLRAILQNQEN

For the molecule `N[C@H](C(=O)O)C(O)C(O)C(O)CO` (some centres not stated), the Potency result in test [1], in [2], in test [4], in test [5], in test [6] and in [7] was “inactive” each time. Moreover, the Potency entry in test [8] is “inactive”. Also, the activity change, negative = inhibition in test [3] is 2.74% (inactive). The values for the max response in [3] (setting [14]) and in [3] (setting [15]) were -0.517% and 3.07%, respectively.

As for `COc1ccc(-c2cc(=O)c3c(OC)c(OC)c(OC)c(OC)c3o2)cc1`, the Potency in [1] is 12.6 µM (active). Besides, the Potency entry in test [9], in test [2], in test [5] and in test [6] was “inactive” each time. Also, the figures for the activity change, negative = inhibition in test [3] and in [10] were -5.75% (inactive) and -8.95% [at 30.8 µM] (inactive), respectively. Besides, the max response in [3] (setting [14]) is -19.4%; in [3] (setting [15]) it was -24.9%. Also, in test [11], the call was inactive.

As to `COC(=O)CCCOc1ccc(Cl)cc1Cl`, the Potency entry in [1], in test [2], in test [4], in test [5], in test [6] and in test [7] was “inactive” in each case. Besides, the molecule was classed as inactive in test [12]. In test [3], the activity change, negative = inhibition was 5.51% (inactive). Moreover, the figures for the max response in [3] (setting [14]) and in test [3] (setting [15]) were 14% and 23%, respectively.

With `O=C1CC[C@@]23/C=C/C(=O)NCCCCNCCCNC(=O)/C=C/c4ccc(c2c4)OC3C1` (some centres not stated), the Potency entry in test [9], in [2], in test [4], in [5], in [6] and in [7] was “inactive” throughout. The Potency result in [8] was “inactive”. Further, the activity change, negative = inhibition in [3] is 2.57% (inactive). Further, the values for the max response in test [3] (setting [14]) and in [3] (setting [15]) were 7.49% and 1.79%, respectively.

With `COc1ccc2c(c1)OCC(Cc1ccc(OC)c(OC(C)=O)c1)C2=O` (configuration not stated), the Potency result in test [9], in test [2], in test [5], in test [6] and in test [7] was “inactive” each time. Also, the molecule was called inactive in test [12]. The activity change, negative = inhibition in [3] is 2.81% (inactive). Besides, the max response in test [3] (setting [14]) is 1.86%; in test [3] (setting [15]), -2.44%.

As to `CC(=O)Oc1ccc2c(c1)CCC1C2CC[C@]2(C)C(OC(C)=O)CCC12` (some centres not stated), the Potency result in [2], in test [5], in test [6], in [7] and in test [8] was “inactive” in each case. Also, the result in [12] was inactive. Besides, the activity change, negative = inhibition in test [3] is -2.53% (inactive). Also, the max response is 4% in test [3] (setting [14]) and 4.34% in test [3] (setting [15]).

`O=c1cc(-c2ccc(O)c(O)c2)oc2cc(OC3OC(CO)C(O)C(O)C3O)cc(O)c12` (configuration not stated): the Potency result in test [1], in test [6], in test [7] and in test [8] was “inactive” each time. The activity change, negative = inhibition in test [3] is 7.95% (inactive). For the same molecule, the max response stood at 6.89% in test [3] (setting [14]) and 11.2% in [3] (setting [15]). Besides, the call in test [13] was inactive. The Potency in test [5] was 7.03 µM (active).

Source of the values: PubChem BioAssay (NCATS).
